Source: the supplement of paper PMC6555819

How the values were obtained:
Test in all cases: PBM binding z-score (relative to random genomic background probes); higher = stronger binding; sequences stand for … in GC…GCGATTGACAGCGTAGAATGAAGG
[1] = test system: FXR:RXRa (NR concentration 270 nM, RXRa partner concentration 90 nM)
In short: (§1)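 Ligand-free nuclear receptor dimers were applied to custom Agilent 4×180K protein-binding microarrays whose double-stranded probes carried direct-repeat seeds, single-nucleotide variants, half-site ablations and random human genomic background sequences in 34-nt variable regions. Incubation lasted 1 h. Binding z-scores were computed against the random background probes from regression-normalized fluorescence.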

[2] = test system: LXRa:RXRa (NR concentration 270 nM, RXRa partner concentration 90 nM)
In short: as §1

[3] = test system: LXRa homodimer (NR concentration 270 nM)
In short: as §1

[4] = test system: LXRb:RXRa (NR concentration 270 nM, RXRa partner concentration 90 nM)
In short: as §1

[5] = test system: PPARa:RXRa (NR concentration 270 nM, RXRa partner concentration 90 nM)
In short: as §1

[6] = test system: PPARg:RXRa (NR concentration 180 nM, RXRa partner concentration 90 nM)
In short: as §1

[7] = test system: PPARg:RXRa 270nM:90nM, anti-RXR (NR concentration 270 nM, RXRa partner concentration 90 nM)
In short: as §1

[8] = test system: PPARg:RXRa 30nM:10nM, anti-RXR (NR concentration 30 nM, RXRa partner concentration 10 nM)
In short: as §1

[9] = test system: PPARg:RXRa 90nM:30nM, anti-RXR (NR concentration 90 nM, RXRa partner concentration 30 nM)
In short: as §1

[10] = test system: PPARg:RXRa DBDmut IVT, anti-RXR (DBD mutation: RXRa K156A/R161A, NR concentration 270 nM, RXRa partner concentration 90 nM)
In short: as §1

[11] = test system: PPARg:RXRa IVT, anti-PPARg (NR concentration 270 nM, RXRa partner concentration 90 nM)
In short: as §1

[12] = test system: PPARg homodimer (NR concentration 180 nM)
In short: as §1

[13] = test system: PXR:RXRa (NR concentration 270 nM, RXRa partner concentration 90 nM)
In short: as §1

[14] = test system: PXR homodimer (NR concentration 270 nM)
In short: as §1

[15] = test system: RARa:RXR (NR concentration 270 nM, RXRa partner concentration 90 nM)
In short: as §1

[16] = test system: RARa homodimer (NR concentration 270 nM)
In short: as §1

[17] = test system: RARb:RXRa (NR concentration 270 nM, RXRa partner concentration 90 nM)
In short: as §1

Sequence	PBM binding z-score [1]	PBM binding z-score [2]	PBM binding z-score [3]	PBM binding z-score [4]	PBM binding z-score [5]	PBM binding z-score [6]	PBM binding z-score [7]	PBM binding z-score [8]	PBM binding z-score [9]	PBM binding z-score [10]	PBM binding z-score [11]	PBM binding z-score [12]	PBM binding z-score [13]	PBM binding z-score [14]	PBM binding z-score [15]	PBM binding z-score [16]	PBM binding z-score [17]
TAGAGTAGGTTACGGGGGCATTCAGGGATGAAGA	2.76	3.19	1.55	5.06	4.61	7.4	6.43	4.51	5.78	5.84	6.92	2.22	3.17	2.11	3.35	1.56	2.85
CCGAGTAGGTCACGAGGGGGCATTCAGTGCGAAT	6.09	6.71	1.59	6.56	5.66	7.8	7.12	4.32	6.72	6.96	7.42	2.44	–	4.34	4.38	1.07	4.58
CTATGTAGGTTAACGGGGTCATTCAGTTTGAAAG	5.18	5.6	2.97	5.87	6.19	7.77	6.92	4.45	6.47	7.65	7.78	2.41	–	12.2	6.06	0.661	3.57
CTATTTAGGTTAAGGGGGTCATTCAGTTTGAAAG	4.85	4.88	2.76	6.33	5.72	7.22	7.14	4.74	6.89	6.86	6.59	5.85	5.9	12.3	5.84	2.72	3.71
TCGAGTACGTTACGGGGGCATTCAGGGATGAAGA	2.24	1.79	-0.186	3.82	2.44	0.609	1.72	1.42	1.85	1.28	2.5	0.453	2.92	1.24	1.86	0.239	1.38
CCGCGTAGGTTACGAGGGGGCATTCAGTGCGAAT	2.11	7.21	1.61	6.37	3.17	0.847	2.86	0.411	2.18	1.02	2.43	1.12	4.76	4.05	–	-0.311	2.14
CTATGTAGGTTAAGGGGGTCATTCATTTTGAAAG	4.9	4.91	3.28	6.23	5.9	8.6	7.7	6.27	7.77	7.22	7.67	2.86	5.45	5.06	5.94	1.58	3.38
TCGAGTAGGTTACAGGGGCATTCAGGGATGAAGA	0.886	1.08	0.219	1.68	2.44	2.7	2.87	1.73	2.71	3.72	4.1	0.898	1.17	0.587	1.5	0.487	1.59
TCGAGTAGGTTACGGGGGAATTCAGGGATGAAGA	0.979	1.58	0.0777	2.86	2.8	3.75	4.02	2.24	3.53	4.46	4.91	1.34	1.33	0.36	1.17	-0.238	1.62
TCGAGTAGGTTACGGGGGCATCCAGGGATGAAGA	2.12	2.55	0.293	4.73	4.35	6.04	6.05	3.04	5.24	5.07	5.83	2.37	–	1.02	3.31	0.18	2.46
CTATGTAGGTTAAGGGGGTTATTCAGTTTGAAAG	2.37	2.74	1.14	5.09	5.34	7.83	7.16	5.05	7.12	6.94	7.29	2.61	3.46	5.03	–	1.62	2.24
TCGAGCAGGTTACGGGGGCATTCAGGGATGAAGA	2.74	2.64	0.7	4.88	4.14	4.31	4.37	2.24	3.46	2.41	4.12	1.23	3.03	0.942	3.16	0.368	2.53
TCGGGTAGGTTACGGGGGCATTCAGGGATGAAGA	3.9	4.06	2.17	5.75	4.69	5.73	5.54	3.74	4.7	4.27	6.24	3.68	4.2	3.72	4.12	1.88	3.35
TCGAGTAGCTTACGGGGGCATTCAGGGATGAAGA	1.64	1.5	0.141	3.47	2.12	–	2.1	2.18	2.37	1.25	2.26	0.346	2.21	1.09	1.47	-0.926	0.94
TCGAGTAGGTTACGGGGGCATTCAGGGATGAAGA	2.79	2.81	0.777	5.02	4.38	5.95	5.71	3.3	5.07	4.99	5.99	1.92	–	1.53	2.98	1.5	2.61
CCGATTAGGTTACGAGGGGGCATTCAGTGCGAAT	2.54	7.34	1.59	6.42	3.29	1.45	2.96	0.437	2.32	3.12	3.4	1.22	4.69	3.98	2.28	0.441	2.49
TCGAGTAGGTTACGGGGGCATTCTGGGATGAAGA	2.21	2.51	0.493	5.03	4.23	6.17	5.55	3.42	4.95	5.04	5.91	1.3	2.85	1.48	2.92	-0.159	2.27
